In PubChem BioAssay (EPA / NIEHS):
The source made the active and inactive calls. The calls were made as follows: active = hit-call score of the fitted dose curve at least 0.9, where 1 is the maximum; inactive = score below 0.9.

Assay: ATG_PPRE_CIS: Attagene CIS-FACTORIAL HepG2 Assay for human Peroxisome Proliferator-activated Response Element (PPRE) (AID 2282958)
Conditions: HepG2 PPRE cis-element reporter, Attagene transcription factor profiling; actives raise or lower the signal
Description: ATG_CIS is a cell-based, multiplexed-readout assay that uses HepG2, a human liver cell line, with measurements taken at 24 hours after chemical dosing in a 24-well plate.ATG_PPRE_CIS is one of 52 assay component(s) measured or calculated from the ATG_CIS assay. It is designed to make measurements of mRNA induction, a form of inducible reporter, as detected with fluorescence intensity signals by Reverse transcription polymerase chain reaction (RT-PCR) and Capillary electrophoresis technology.Data from the assay component ATG_PPRE_CIS was analyzed into 1 assay endpoint. This assay endpoint, ATG_PPRE_CIS, was analyzed with bidirectional fitting relative to DMSO as the negative control and baseline of activity. Using a type of inducible reporter, measures of mRNA for gain or loss-of-signal activity can be used to understand the reporter gene at the transcription factor-level as they relate to the gene PPARA and PPARD and PPARG. Furthermore, this assay endpoint can be referred to as a primary readout, because this assay has produced multiple assay endpoints where this one serves a reporter gene function. To generalize the intended target to other relatable targets, this assay endpoint is annotated to the nuclear receptor intended target family, where the subfamily is non-steroidal.
Human liver HepG2 cells are transiently transfected with multiple reporter transcription units (MRTUs) in 6-well plates using FuGene 6 reagent (Roche; 3 ml FuGene/1 mg DNA). The MRTU constructs are regulated by a cis-regulating element (promoter). […] A major difference between the CIS and TRANS system is that in CIS activities of endogenous TFs are measured, whereas the TRANS assay evaluates changes in activities of exogenous, chimeric NR-Gal4 proteins. […] At the end of 24 hour incubation, total RNA was isolated using TriZol reagent (Invitrogen). The isolated RNA is then reverse-transcribed using oligo(dT) primer and Mo-MLV reverse transcriptase (Invitrogen) with DNAse I (Ambion) treatment for 30 min. The one-tenth of the produced cDNA was amplified by PCR using Taq DNA polymerase (Invitrogen) and two reporter sequence-specific primers. The PCR products were fluorescently labeled by primer extension with 6-arboxyfluorescein (6-FAM) 5'-labeled reporter sequence-specific primer (2 min at 95 C, 20 s at 68 C and 10 min at 72 C) and these products were digested with 5U of HpaI (New England Biolabs) for 2h at 37 C. The fragments were purified using Qiaquick PCR columns (Qiagen), analyzed on an ABI 3130xL genetic analyzer (Applied Biosystems) with peak positions identified by using a set of X-rhodamine (ROX)-labeled MapMarker1000 molecular weight standards (BioVentures). The raw capillary electrophoresis data was processed using Attagraph software (Attagene).

outcome, inactive:
Cc1ccc(S(=O)(=O)Oc2ccc(N=Nc3ccc(-c4ccc(N=Nc5c(O)ccc6cc(S(=O)(=O)O)cc(S(=O)(=O)O)c56)c(C)c4)cc3C)cc2)cc1, CN1CCOCC1, COc1ccc(CCO)cc1, O=CN1CCOCC1, CCOc1ccc(NC(=O)CC(C)O)cc1 (stereo not given), CCCCC1CCC(O)CC1 (stereo not given), CC1CC(O)CC(C)(C)C1 (stereo not given), CC(=O)CC(=O)Nc1ccccc1, CC=Cc1ccc(OC)c(OC)c1, C=C(C)CNCC, NCc1ccco1, CC(C)=CCCC(C)CC(=O)O (stereo not given), CCCCCc1ccco1, COC(=O)c1cccnc1, CCN(CCC#N)c1ccc(N=Nc2ccc([N+](=O)[O-])cc2)cc1, CCCCCCCC(=O)OCC(O)CO (stereo not given), CCCCCCCCCCCCS(=O)(=O)Cl, C=C(C#N)C(=O)OCC, CCOC(=O)CN, C=CCN(CC=C)CC=C, COC(=O)c1ccc(C)cc1C1=NC(C)(C(C)C)C(=O)N1 (stereo not given) (tested in a mixture with another compound), COc1ccc(N)c([N+](=O)[O-])c1, CCO/C=C1\N=C(c2ccccc2)OC1=O, COC(=O)Nc1ccc(Cl)c(Cl)c1, CC(=O)CC(=O)Nc1ccc(C)cc1C, c1ccc2cc(Nc3ccc(Nc4ccc5ccccc5c4)cc3)ccc2c1, CCCCOC(=O)CCCCCCCC(=O)OCCCC, O=C(O)c1ccc(O)cc1, CC(C)CCOC(=O)c1ccccc1, O=c1[nH]c(=O)c2cn[nH]c2[nH]1, COCCc1ccc(OCC(O)CNC(C)C)cc1 (stereo not given), COC(C)(C)CCCC(C)CC=O (stereo not given), Cc1c(C2(c3cc(Br)c(O)c(Br)c3C)OS(=O)(=O)c3ccccc32)cc(Br)c(O)c1Br, Cc1ccc2c(c1)C(=O)OC2=O, c1ccc(CCc2ccccc2)cc1, CCCCOCC, NC(=S)NNC(N)=S

AC50, active:
CCCC(=O)OC(C)(C)Cc1ccccc1 178 µM, CCOC(=O)COC(=O)c1cc(Oc2ccc(C(F)(F)F)cc2Cl)ccc1[N+](=O)[O-] 12.4 µM, Oc1ccc2cc(SSc3ccc4cc(O)ccc4c3)ccc2c1 160 µM
